Reference: PubChem BioAssay (Tox21)
Activity calls are given as the source filed them. Unless noted, the call rests on the fitted dose curve; in most records, active means well fitted curve in the direction sought with a large enough effect in the repeat runs; inconclusive means weak or mixed curves; inactive means no such curve, though single readings can be large; an effect the other way counts as inactive or inconclusive.

Experiments:
[1] = qHTS assay for small molecule agonists of the p53 signaling pathway (AID 651631; calls by dose curve; further: nearly all actives have a fitted effect of over 15% in size)
In short: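 We treat p53RE-bla HCT-116 cells with compounds for 16 h at 37 °C, add LiveBLAzer B/G FRET substrate for 2 h at room temperature, and measure fluorescence intensity.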

[2] = qHTS assay for small molecules that induce genotoxicity in human embryonic kidney cells expressing luciferase-tagged ATAD5 (AID 651632); further: nearly all actives have a fitted effect of over 15% in size
In short: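 HEK293T cells carrying luciferase-tagged ATAD5 were given compound or DMSO vehicle and incubated 16 hr at 37C, 5% CO2. Luciferase activity was read after 30 min at room temperature with Amplite; a rise signals genotoxic stress.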

[3] = qHTS assay for small molecule agonists of the p53 signaling pathway - cell viability (AID 651633; calls by dose curve;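 further: p53RE-bla HCT reporter cells with a stable beta-lactamase p53 reporter; series mostly up to about 83 µM; nearly all actives have a fitted effect of over 30% in size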)
In short: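 Viability counter-read: CellTiter-Glo luminescence (30 min, room temperature) in the same p53RE-bla plates. These plates had been exposed to compounds for 16 h at 37 C.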

[4] = qHTS assay for small molecules that induce genotoxicity in human embryonic kidney cells expressing luciferase-tagged ATAD5 - cell viability (AID 651634; calls by dose curve; further: nearly all actives have a fitted effect of over 25% in size; further: potency means the concentration at half of the fitted maximal effect)
In short: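 HEK293T cells carrying luciferase-tagged ATAD5, 2,000 cells/well, exposed to compound for 15.5 hr at 37C. Viability read as live-cell protease activity by CellTiter-Fluor fluorescence after 30 min at 37C.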

[5] = qHTS assay for small molecule disruptors of the mitochondrial membrane potential (AID 720635); further: potency means the concentration at half of the fitted maximal effect
In short: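 Mitochondrial membrane potential tracked with Mito-MPS dye, red aggregates (ex 540/em 590 nm) against green monomers (ex 490/em 535 nm). Compound treatment 1 hr at 37C, dye 30 min in HepG2.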

[6] = qHTS assay to test for compound auto fluorescence at 590 nm (red) in HepG2 cells (AID 720674)
In short: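 Red autofluorescence (Ex/Em 540/590 nm, Rose Bengal sodium equivalents) was measured in HepG2 cells, 2,000 per well in MEM plus 10% FBS, plated overnight at 37 C. Readings were taken 1 hr after adding 23 nL compound or DMSO, at 37 C and 5% CO2.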

[7] = qHTS assay to test for compound auto fluorescence at 535 nm (green) in HepG2 cells (AID 720675)
[8] = qHTS assay to test for compound auto fluorescence at 460 nm (blue) in HEK293 cells (AID 720678)
In short: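 Auto fluorescence in the blue band was quantified as triamterene equivalency. HEK293 cells were seeded at 2,000/well, dosed after a 4-5 hr attachment, and kept overnight at 37C before the 405/460 nm reading.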

[9] = qHTS assay to test for compound auto fluorescence at 535 nm (green) in HEK293 cells (AID 720680)
[10] = qHTS assay to test for compound auto fluorescence at 460 nm (blue) in HEK293 cell free culture (AID 720681)
In short: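 Blue fluorescence (Ex 405/Em 460 nm, triamterene-equivalent) was read immediately after pin transfer of compound or DMSO into medium (DMEM, 10% FBS) without cells.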

[11] = qHTS assay to test for compound auto fluorescence at 535 nm (green) in HEK293 cell free culture (AID 720682)
In short: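 Green-channel intensity (Ex/Em 485/535 nm) was recorded from compound-treated wells containing only DMEM with 10% FBS. Fluorescein provided the equivalency standard.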

[12] = qHTS assay to test for compound auto fluorescence at 590 nm (red) in HEK293 cell free culture (AID 720683)
In short: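 Red-channel autofluorescence of compounds in culture medium (DMEM, 10% FBS), no cells, measured at 540/590 nm. Rose Bengal sodium is the reference fluorophore for equivalence.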

[13] = qHTS assay to test for compound auto fluorescence at 590 nm (red) in HepG2 cell free culture (AID 720684)
In short: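 Steps: dispense MEM/10% FBS medium, no cells; pin compound or DMSO vehicle; read red channel, Ex/Em 540/590 nm. Output given as Rose Bengal sodium equivalents.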

[14] = qHTS assay to test for compound auto fluorescence at 460 nm (blue) in HepG2 cell free culture (AID 720685)
In short: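 Compound (23 nL) or DMSO pinned into cell-free MEM with 10% FBS; blue fluorescence read at 405/460 nm excitation/emission, expressed as auto-fluorescence equivalency to triamterene.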

[15] = qHTS assay to test for compound auto fluorescence at 535 nm (green) in HepG2 cell free culture (AID 720686)
[16] = qHTS assay to test for compound auto fluorescence at 460 nm (blue) in HepG2 cells (AID 720687)
In short: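 Blue-channel autofluorescence (Ex/Em 405/460 nm, triamterene-equivalent) was measured after 1 hr compound exposure at 37 C, 5% CO2. Cells were HepG2, plated overnight at 37 C in MEM plus 10% FBS.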

[17] = target: Glucocorticoid receptor (Homo sapiens) (UniProt P04150); experiment: qHTS assay to identify small molecule agonists of the glucocorticoid receptor (GR) signaling pathway (AID 720691; active means well fitted activation curve with a large enough effect in the signal ratio in the repeat runs, not every such curve was filed as active; inconclusive means weak or mixed curves, or effect the other way; inactive means no such curve, though single readings can be large or run the other way; the % refers to the signal ratio; further: potency means the concentration at half of the fitted maximal effect)
Chain of Glucocorticoid receptor (Homo sapiens) (P04150 whole entry, looked up): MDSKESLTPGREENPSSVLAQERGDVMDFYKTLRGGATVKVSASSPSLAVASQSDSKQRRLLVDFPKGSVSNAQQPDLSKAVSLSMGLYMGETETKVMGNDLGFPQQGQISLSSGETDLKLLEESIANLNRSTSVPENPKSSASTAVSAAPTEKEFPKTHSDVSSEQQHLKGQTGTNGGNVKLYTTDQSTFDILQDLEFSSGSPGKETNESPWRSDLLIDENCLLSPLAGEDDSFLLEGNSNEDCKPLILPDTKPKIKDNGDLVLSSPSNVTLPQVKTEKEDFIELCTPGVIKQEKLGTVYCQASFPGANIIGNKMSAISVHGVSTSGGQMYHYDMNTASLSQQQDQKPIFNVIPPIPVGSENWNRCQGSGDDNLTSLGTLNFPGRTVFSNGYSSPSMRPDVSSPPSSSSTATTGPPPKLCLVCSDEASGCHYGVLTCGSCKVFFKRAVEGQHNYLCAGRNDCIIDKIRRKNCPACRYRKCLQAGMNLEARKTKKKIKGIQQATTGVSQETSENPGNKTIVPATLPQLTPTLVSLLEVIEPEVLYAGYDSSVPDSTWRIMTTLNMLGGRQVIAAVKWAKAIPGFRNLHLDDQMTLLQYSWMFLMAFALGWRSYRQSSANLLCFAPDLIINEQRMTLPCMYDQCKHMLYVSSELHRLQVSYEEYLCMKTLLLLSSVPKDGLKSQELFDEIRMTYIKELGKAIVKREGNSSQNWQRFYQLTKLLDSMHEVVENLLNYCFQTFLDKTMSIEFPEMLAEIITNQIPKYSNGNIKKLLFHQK
In short: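 GR-bla HeLa cells carrying a GRE-driven beta-lactamase reporter, exposed to compounds for 18 h at 37 C. Reporter activation read as fluorescence after 2 h with LiveBLAzer B/G FRET substrate at room temperature.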

[18] = target: Glucocorticoid receptor (Homo sapiens) (UniProt P04150); experiment: qHTS assay to identify small molecule antagonists of the glucocorticoid receptor (GR) signaling pathway (AID 720692; active means well fitted inhibition curve with a large enough effect in the signal ratio in the repeat runs, not every such curve was filed as active; inconclusive means weak or mixed curves, or effect the other way; inactive means no such curve, though single readings can be large or run the other way; the % refers to the signal ratio)
In short: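 GR-bla HeLa cells carrying a GRE-driven beta-lactamase reporter received compound after 4 h plating, then dexamethasone (5 nM final). After 18 h at 37C, the FRET substrate was loaded for 2 h at room temperature and fluorescence read.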

[19] = qHTS assay to test for compound auto fluorescence at 590 nm (red) in HEK293 cells (AID 720679)
In short: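 Autofluorescence equivalency to Rose Bengal sodium, 540/590nm, in HEK293 cells exposed overnight to 23 nL compound per well.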

[20] = qHTS assay for small molecule disruptors of the mitochondrial membrane potential - cell viability (AID 720634; calls by dose curve;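 further: human HepG2 liver cancer cells; series mostly up to about 83 µM; nearly all actives have a fitted effect of over 20% in size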)
In short: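 HepG2 cells, 2,000 per well, attached overnight, then treated 1 hr at 37 C, 5% CO2. Viability read as ATP by CellTiter-Glo luminescence after 30 min at room temperature. Read in the same wells as the m-MPI membrane-potential dye assay.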
On the % scale 0 is the no-effect control and ±100 the full control effect.

CC(=O)Nc1ccccc1C
inactive: Potency [1] | Potency [2] | Potency [3] | Potency [4] | Potency [5] | outcome [6] | outcome [7] | Potency [8] | outcome [9] | Potency [10] | outcome [11] | outcome [12] | outcome [13] | Potency [14] | outcome [15] | Potency [16] | Potency [17] | Potency [18]

C=CCCCCCCCCCCCCCCCC
inactive: activation [1] -3.57% [at 8.3 µM] | activation [2] 2.36% [at 8.08 µM] | activity change, negative = cytotoxicity [3] 16.1% [at 8.08 µM] | activity, negative = cytotoxicity [4] 7.59% [at 8.08 µM] | fluorescence, relative to Rose Bengal [6] 0.0868% [at 3.72 µM] | fluorescence, % of fluorescein control [7] -0.0078% [at 3.72 µM] | fluorescence, % of triamterene [8] 0.18% [at 3.72 µM] | fluorescence, % of fluorescent control [19] 0.277% [at 3.72 µM] | fluorescence, % of fluorescein [9] 0.013% [at 3.72 µM] | fluorescence, % of fluorescent control [10] -0.189% [at 3.72 µM] | activity change [11] -0.098% [at 3.72 µM] | fluorescence, % of fluorescent control [14] -0.0068% [at 3.72 µM] | fluorescence, % of fluorescein control [15] -0.0312% [at 3.72 µM] | fluorescence, % of fluorescent control [16] 0.0871% [at 3.72 µM]

CCCCC(=O)O[C@]1(C(=O)CO)[C@@H](C)C[C@H]2[C@@H]3CCC4=CC(=O)C=C[C@]4(C)[C@@]3(F)[C@@H](O)C[C@@]21C
inactive: Potency [1] | Potency [2] | Potency [4] | outcome [6] | outcome [7] | Potency [8] | outcome [19] | outcome [9] | Potency [10] | outcome [11] | outcome [12] | outcome [13] | Potency [14] | outcome [15] | Potency [16]
active: Potency [5] 19.3 µM | Potency [17] 0.0019 µM

C[C@@H]1C[C@H]2[C@@H]3CCC4=CC(=O)C=C[C@]4(C)[C@@]3(F)[C@@H](O)C[C@]2(C)[C@H]1C(=O)CO
active: Potency [17] 0.0085 µM [inconclusive]
inactive: Potency [1] | Potency [2] | Potency [3] | Potency [20] | Potency [5] | outcome [6] | outcome [7] | Potency [8] | outcome [11] | outcome [12] | outcome [13] | Potency [14] | outcome [15] | Potency [16]

O=C(C(=O)c1ccccc1)c1ccccc1
inactive: Potency [1] | Potency [3] | Potency [4] | outcome [6] | outcome [7] | Potency [8] | outcome [19] | outcome [9] | Potency [10] | outcome [11] | outcome [13] | Potency [14] | outcome [15] | Potency [17] | Potency [18]

CCC(Cc1ccccc1)(C(=O)c1ccc(N2CCOCC2)cc1)N(C)C (stereo not drawn)
inactive: Potency [1] | Potency [2] | Potency [4] | outcome [6] | outcome [7] | Potency [8] | outcome [19] | outcome [9] | Potency [10] | outcome [11] | outcome [12] | outcome [13] | Potency [14] | outcome [15]
active: Potency [5] 30.6 µM

Cc1cc(C(=C2C=CC(=Nc3ccc(S(=O)(=O)O)cc3S(=O)(=O)O)C=C2)c2ccc(Nc3ccc(S(=O)(=O)O)cc3)cc2)ccc1N
inactive: Potency [2] | Potency [3] | Potency [4] | Potency [20] | outcome [6] | outcome [7] | Potency [8] | outcome [19] | outcome [9] | Potency [10] | outcome [11] | outcome [12] | outcome [13] | Potency [14] | outcome [15] | Potency [16] | Potency [17]

CC(C)(C)CC(C)(C)c1ccc(OCCO)cc1
inactive: Potency [1] | Potency [2] | Potency [20] | outcome [6] | outcome [7] | Potency [8] | outcome [19] | outcome [9] | Potency [10] | outcome [11] | outcome [12] | Potency [14] | outcome [15] | Potency [16] | Potency [17]
active: Potency [4] 54.2 µM | Potency [5] 60.8 µM

CCOC(=O)c1ccccc1OC
inactive: Potency [2] | Potency [3] | Potency [4] | Potency [20] | Potency [5] | outcome [6] | outcome [7] | Potency [8] | outcome [19] | outcome [9] | Potency [10] | outcome [11] | Potency [14] | outcome [15] | Potency [16]
